As usually defined, the inhibition is the relative decrease from the control value, in per cent.

Among the data in ChEMBL document CHEMBL1961873, “Compounds: GSK PKIS; Assays: Nanosyn kinase panel” (2012) are inhibition values, retold here.

Assay [1] deals with Platelet-derived growth factor receptor beta (Homo sapiens) (UniProt P09619). To be noted: at 1 µM.
Assay [2] addresses Tyrosine-protein kinase FRK (Homo sapiens) (UniProt P42685). The following applies: at 0.1 µM.
Assay [3] has the same target. The following applies: at 1 µM.
Assay [4] deals with Protein-tyrosine kinase 2-beta (Homo sapiens) (UniProt Q14289). To be noted: at 0.1 µM.
The target is the same in assay [5]. The following applies: at 1 µM.
Assay [6] has as its target Proto-oncogene tyrosine-protein kinase receptor Ret (Homo sapiens) (UniProt P07949). The following applies: at 0.1 µM.
Assay [7] has the same target. To be noted: at 1 µM.
The subject of assay [8] is Proto-oncogene tyrosine-protein kinase receptor Ret (Homo sapiens), P07949 [V804L]. To be noted: at 0.1 µM.
Assay [9] has the same test system. The following applies: at 1 µM.
Assay [10] relates to Proto-oncogene tyrosine-protein kinase receptor Ret (Homo sapiens), P07949 [Y791F]. To be noted: at 0.1 µM.
Sequence of Proto-oncogene tyrosine-protein kinase receptor Ret (Homo sapiens), P07949 [Y791F] (P07949 whole entry Y791F): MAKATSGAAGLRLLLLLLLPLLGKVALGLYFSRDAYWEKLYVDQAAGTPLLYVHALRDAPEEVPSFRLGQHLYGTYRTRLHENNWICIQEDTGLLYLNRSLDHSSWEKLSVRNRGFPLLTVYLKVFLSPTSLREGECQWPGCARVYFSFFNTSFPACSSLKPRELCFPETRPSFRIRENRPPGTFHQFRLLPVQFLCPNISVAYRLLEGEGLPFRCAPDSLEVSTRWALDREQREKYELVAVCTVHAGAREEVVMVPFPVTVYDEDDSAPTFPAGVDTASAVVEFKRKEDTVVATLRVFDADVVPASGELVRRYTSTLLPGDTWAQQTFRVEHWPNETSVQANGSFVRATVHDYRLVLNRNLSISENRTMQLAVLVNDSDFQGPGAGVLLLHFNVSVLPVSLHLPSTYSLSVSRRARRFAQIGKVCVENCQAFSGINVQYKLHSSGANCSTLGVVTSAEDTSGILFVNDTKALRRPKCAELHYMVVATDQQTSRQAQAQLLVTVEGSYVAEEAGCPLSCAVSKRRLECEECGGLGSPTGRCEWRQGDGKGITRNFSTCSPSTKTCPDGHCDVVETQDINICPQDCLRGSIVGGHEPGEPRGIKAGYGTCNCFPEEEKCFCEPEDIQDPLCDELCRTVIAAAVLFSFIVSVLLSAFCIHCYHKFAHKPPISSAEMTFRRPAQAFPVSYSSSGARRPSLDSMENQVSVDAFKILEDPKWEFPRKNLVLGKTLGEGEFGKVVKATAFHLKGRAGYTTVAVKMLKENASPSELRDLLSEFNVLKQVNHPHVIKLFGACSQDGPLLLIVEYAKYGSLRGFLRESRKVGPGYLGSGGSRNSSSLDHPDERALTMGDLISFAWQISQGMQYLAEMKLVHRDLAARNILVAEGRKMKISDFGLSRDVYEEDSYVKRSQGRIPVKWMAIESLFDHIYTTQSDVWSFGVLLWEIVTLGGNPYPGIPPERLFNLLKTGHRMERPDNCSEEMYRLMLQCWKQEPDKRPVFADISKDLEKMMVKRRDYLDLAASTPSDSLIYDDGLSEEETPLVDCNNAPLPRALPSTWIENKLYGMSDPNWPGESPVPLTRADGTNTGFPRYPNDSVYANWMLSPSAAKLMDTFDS

Sequence of Proto-oncogene tyrosine-protein kinase receptor Ret (Homo sapiens), P07949 [V804L] (P07949 whole entry V804L): as the sequence (P07949 whole entry Y791F) above, with F791Y, V804L counted along it
Sequence of Platelet-derived growth factor receptor beta (Homo sapiens) (P09619 whole entry): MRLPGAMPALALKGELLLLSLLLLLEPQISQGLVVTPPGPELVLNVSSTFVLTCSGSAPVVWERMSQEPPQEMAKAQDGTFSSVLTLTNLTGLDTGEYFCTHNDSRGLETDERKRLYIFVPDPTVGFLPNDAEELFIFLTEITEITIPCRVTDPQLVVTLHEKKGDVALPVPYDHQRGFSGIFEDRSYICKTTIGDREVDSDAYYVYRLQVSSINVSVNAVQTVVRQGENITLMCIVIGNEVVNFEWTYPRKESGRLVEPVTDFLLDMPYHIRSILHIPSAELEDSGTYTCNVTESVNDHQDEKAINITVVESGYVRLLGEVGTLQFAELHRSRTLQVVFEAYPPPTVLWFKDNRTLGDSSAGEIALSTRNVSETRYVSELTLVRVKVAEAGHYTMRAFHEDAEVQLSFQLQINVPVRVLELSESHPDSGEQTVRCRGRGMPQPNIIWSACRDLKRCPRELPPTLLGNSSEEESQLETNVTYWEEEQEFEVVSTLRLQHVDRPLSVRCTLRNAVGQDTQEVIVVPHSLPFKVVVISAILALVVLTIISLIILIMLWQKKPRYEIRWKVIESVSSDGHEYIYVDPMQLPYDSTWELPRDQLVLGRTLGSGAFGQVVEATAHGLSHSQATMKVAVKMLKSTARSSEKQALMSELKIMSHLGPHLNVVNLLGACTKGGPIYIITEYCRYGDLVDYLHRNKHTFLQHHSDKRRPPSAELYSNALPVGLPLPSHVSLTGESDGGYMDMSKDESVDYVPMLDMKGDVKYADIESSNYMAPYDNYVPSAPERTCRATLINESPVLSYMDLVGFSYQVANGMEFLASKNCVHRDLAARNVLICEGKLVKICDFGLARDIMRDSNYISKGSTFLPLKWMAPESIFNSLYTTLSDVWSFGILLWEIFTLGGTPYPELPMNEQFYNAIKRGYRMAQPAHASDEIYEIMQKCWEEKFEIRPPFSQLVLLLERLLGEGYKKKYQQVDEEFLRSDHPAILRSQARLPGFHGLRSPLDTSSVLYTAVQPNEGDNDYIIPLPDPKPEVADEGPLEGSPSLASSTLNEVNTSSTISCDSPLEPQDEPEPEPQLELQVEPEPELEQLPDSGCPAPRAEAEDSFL
Sequence of Protein-tyrosine kinase 2-beta (Homo sapiens) (Q14289 whole entry, looked up): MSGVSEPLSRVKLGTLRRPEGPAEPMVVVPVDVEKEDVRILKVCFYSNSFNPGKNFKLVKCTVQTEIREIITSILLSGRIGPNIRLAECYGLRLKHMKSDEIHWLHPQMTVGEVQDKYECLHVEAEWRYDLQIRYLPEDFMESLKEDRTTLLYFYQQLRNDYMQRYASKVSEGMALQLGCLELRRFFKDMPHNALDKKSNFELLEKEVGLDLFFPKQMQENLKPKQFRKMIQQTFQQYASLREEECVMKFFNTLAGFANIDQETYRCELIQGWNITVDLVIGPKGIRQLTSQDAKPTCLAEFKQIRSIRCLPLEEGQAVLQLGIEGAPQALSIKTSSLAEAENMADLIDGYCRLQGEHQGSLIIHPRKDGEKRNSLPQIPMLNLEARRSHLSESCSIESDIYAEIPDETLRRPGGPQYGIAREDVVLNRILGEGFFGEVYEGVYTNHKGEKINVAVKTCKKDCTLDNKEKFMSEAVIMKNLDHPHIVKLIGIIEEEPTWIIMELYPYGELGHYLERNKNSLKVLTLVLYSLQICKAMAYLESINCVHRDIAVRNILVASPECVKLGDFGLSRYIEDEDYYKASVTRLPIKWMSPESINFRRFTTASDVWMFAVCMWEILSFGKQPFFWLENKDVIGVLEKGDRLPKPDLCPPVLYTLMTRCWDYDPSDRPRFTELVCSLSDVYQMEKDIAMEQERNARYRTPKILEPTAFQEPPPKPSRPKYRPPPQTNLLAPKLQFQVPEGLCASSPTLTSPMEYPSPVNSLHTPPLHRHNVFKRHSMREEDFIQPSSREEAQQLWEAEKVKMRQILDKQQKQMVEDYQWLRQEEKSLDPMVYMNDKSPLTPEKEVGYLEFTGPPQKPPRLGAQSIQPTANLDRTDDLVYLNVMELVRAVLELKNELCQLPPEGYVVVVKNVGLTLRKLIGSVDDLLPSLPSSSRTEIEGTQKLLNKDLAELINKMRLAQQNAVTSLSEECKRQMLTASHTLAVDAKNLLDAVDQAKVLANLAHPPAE
Sequence of Tyrosine-protein kinase FRK (Homo sapiens) (P42685 whole entry): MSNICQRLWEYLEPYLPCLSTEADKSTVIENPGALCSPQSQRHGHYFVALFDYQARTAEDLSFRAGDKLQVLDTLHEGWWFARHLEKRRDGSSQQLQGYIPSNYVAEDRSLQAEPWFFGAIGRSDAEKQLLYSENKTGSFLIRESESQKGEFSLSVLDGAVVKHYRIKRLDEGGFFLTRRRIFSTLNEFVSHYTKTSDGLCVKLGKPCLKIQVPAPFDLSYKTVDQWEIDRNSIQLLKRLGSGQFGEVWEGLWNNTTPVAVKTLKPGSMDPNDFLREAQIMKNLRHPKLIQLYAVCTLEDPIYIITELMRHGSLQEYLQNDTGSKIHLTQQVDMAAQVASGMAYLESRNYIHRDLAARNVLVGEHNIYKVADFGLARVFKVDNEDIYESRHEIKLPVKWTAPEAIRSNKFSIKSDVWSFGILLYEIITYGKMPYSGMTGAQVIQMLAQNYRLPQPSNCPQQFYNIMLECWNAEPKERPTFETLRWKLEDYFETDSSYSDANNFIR
Sequence of Proto-oncogene tyrosine-protein kinase receptor Ret (Homo sapiens) (P07949 whole entry): as the sequence (P07949 whole entry Y791F) above, with F791Y counted along it

On to `c1ccc(-c2n[nH]cc2-c2ccnc(-c3ccc(OCCN4CCOCC4)cc3)c2)nc1`, for which the inhibition in assay [1] was 52.2%; in assay [2], 2.08%; in assay [3] it was 0.63%; in assay [4], -9.86%; in assay [5], 0.28%; in assay [6], 8.77%. The inhibition in assay [7] is 11.1%; in assay [8], 6.56%; in [9], 4.32%; in assay [10] it was 10%.
Turning to `COc1cc2ncn(-c3cc(OCCc4ccccc4)c(C(N)=O)s3)c2cc1OC`, the inhibition worked out at 49.9% in assay [1]; 0.72% in assay [2]; 1.86% in assay [3]; 3.82% in assay [4]; 4.2% in [5]; 3.22% in [6]. Besides, the inhibition in assay [7] was 23.2%; in [8], 0.58%; in assay [9], 9.89%; in assay [10] it was 6.66%.
As to `COc1cc(C)c(N(C)C(=O)CN(C)C)cc1Nc1nc(Nc2cccc(F)c2C(N)=O)c2cc[nH]c2n1`, the inhibition is 2.38% in assay [1]; -0.14% in assay [2]; 1.16% in [3]; 14.7% in assay [4]; 45.8% in assay [5]; 6.8% in assay [6]. For the same compound, the inhibition was determined as 3.71% in [7], 8.2% in [8], 4.18% in assay [9] and 3.57% in [10].
`COc1cc2ncn(-c3cc(OCc4ccccc4C(F)(F)F)c(C(C)=O)s3)c2cc1OC`: the inhibition is 21.5% in assay [1]; 0.97% in assay [2]; 2.94% in assay [3]; 4.62% in assay [6]; 5.58% in assay [7]; 5.33% in assay [8]. Moreover, the inhibition was determined as 9.72% in [9] and 7.72% in assay [10].
As to `CN1CCN(CCCNc2nc3ccc(Oc4ccc(NC(=O)Nc5cc(C(F)(F)F)ccc5F)cc4)cc3[nH]2)CC1`, the inhibition in assay [1] was 25.8%; in assay [2], -0.13%; in assay [3], 5.78%; in assay [4], 6.22%; in assay [5], 7.87%; in assay [6] it was 76.2%. The inhibition in assay [7] is 86.2%; in [8], 38.8%; in assay [9], 74.9%; in [10], 65.8%.
Regarding `NC(=O)c1cc(-c2ccncc2)cc(-c2ccccc2)c1N`, the inhibition in [1] worked out at 26%; in assay [2] it was 3.05%; in assay [3], 7.89%; in assay [4] it was 10.8%; in assay [5], 13.4%; in [6], 6.99%. In addition, the inhibition in [7] is 27%; in assay [8], 2.8%; in assay [9], 6.36%; in assay [10], 6.34%.
Turning to `CCN(CC)Cc1ccc(Nc2nccc(-c3cnn4ncccc34)n2)cc1`, the inhibition in assay [1] was 71.8%; in assay [2], 2.63%; in assay [3], 3.76%; in assay [4], 24.8%; in [5], 81.3%; in assay [6], 4.61%. The inhibition in assay [7] is 12.8%; in assay [8], 2.46%; in assay [9], 16.3%; in assay [10], 5.39%.
On to `Fc1ccc(-c2ncn(C3CCNCC3)c2-c2ccnc(Oc3ccc(F)c(F)c3)n2)cc1`, for which the inhibition stood at 10.6% in assay [1]; 2.06% in [2]; 2.77% in [3]; 4.15% in [4]; 11.9% in assay [5]; 3.19% in assay [6]. Further, the inhibition came to 7.38% in assay [7], 4.74% in assay [8], 11.2% in assay [9] and 7.7% in [10].
Take `Fc1ccc(-c2ncn(C3CCNCC3)c2-c2ccnc(Oc3ccc(Oc4ccccc4)cc3)n2)cc1`: the inhibition in assay [1] was found to be 3.75%; in assay [2], 2.37%; in assay [3], 2.86%; in [4], 3.19%; in assay [5] it was 6.71%; in assay [6], 2.36%. For the same compound, the inhibition in [7] is 5.4%; in assay [8] it was 3.16%; in assay [9], 7.16%; in [10] it was 15.6%.
Regarding `FC(F)(F)c1cccc(Nc2nccc(-c3cnn4nc(-c5ccccc5)ccc34)n2)c1`, the inhibition in assay [1] was 37.1%; in [2], 1.24%; in assay [3] it was 0.8%; in assay [4], -1%; in assay [5], 7.77%; in assay [6], 0.18%. Moreover, the inhibition in assay [7] came to 2.88%; in [8], 3.76%; in [9], 4.5%; in [10] it was 3.91%.
`CN(c1ccc(NC(=O)Nc2c(Cl)cccc2Cl)cc1)c1ccnc(Nc2cccc(CS(C)(=O)=O)c2)n1`: the inhibition in [1] was 77.7%; in [2], 3.86%; in assay [3], 14.5%; in assay [4], 55.1%; in [5], 29.7%; in assay [6], 23.8%. The inhibition in [7] turned out to be 48.6%; in assay [8], 13.2%; in [9], 41%; in [10] it was 24.4%.
Regarding `COc1cc(Nc2ncc3c(C)nc(-c4cccc(Oc5ccccc5)c4)n3n2)cc(OC)c1OC`, the inhibition in [1] worked out at 10.4%; in assay [2], 0.9%; in [3], 0.75%; in assay [4], 5.25%; in [5], 6.67%; in assay [6], 4.22%. The inhibition turned out to be 29.1% in [7], 8.26% in assay [8], 43% in [9] and 3.87% in [10].
Regarding `Fc1ccc(-c2nc3n(c2-c2ccncc2)CCS3)cc1`, the inhibition in [1] amounted to 8.35%; in assay [2], 1.92%; in assay [3] it was 3.19%; in [4], 9.18%; in assay [5], 6.63%; in [6] it was 4.05%. Besides, the inhibition in [7] was 8.81%; in [8], 9.59%; in [9], 12.6%; in assay [10] it was 5.15%.
Regarding `COc1ccc2cc(-c3c(-c4ccncc4)nc(-c4ccc([S+](C)[O-])cc4C)n3C)ccc2c1` (configuration not stated), the inhibition in assay [1] was 5.35%; in [2] it was -0.28%; in assay [3], -0.05%; in [4] it was -4.54%; in [5] it was -2.74%; in assay [6], 2.66%. Besides, the inhibition in assay [7] was determined as 22.2%; in assay [8] it was 1.07%; in assay [9], 2.78%; in [10], 2%.
Turning to `NS(=O)(=O)c1ccc(Nc2cc(-c3ccc(O)c(F)c3)n[nH]2)cc1`, the inhibition in assay [1] was 53.4%; in [2], -1.68%; in assay [3] it was 0.93%; in [4], -2.28%; in assay [5] it was -1.9%; in [6], 11.3%. Moreover, the inhibition in assay [7] is 55%; in [8], 10.6%; in assay [9] it was 47.6%; in assay [10] it was 14.1%.
Consider `Clc1ccc(CNc2nccc(-c3cnn4ncccc34)n2)cc1`, for which the inhibition in [1] was 13.8%; in assay [2], 0.01%; in [3], 1.32%; in assay [4], -4.51%; in assay [5], 2.8%; in assay [6] it was 0.88%. The inhibition in assay [7] is 5.75%; in assay [8], -0.76%; in assay [9], 5.56%; in assay [10], -0.42%.
In the case of `Cc1ccc(C(=O)NC(C)C)cc1-c1ccc(C(=O)NCC2CC2)cc1`, the inhibition in assay [1] is 2.4%; in [2], 0.01%; in assay [3], -0.89%; in assay [4] it was -7.76%; in assay [6] it was 2.09%; in [7] it was 0.64%. Further, the inhibition in assay [8] is -0.26%; in assay [9], -0.17%; in assay [10], -0.71%.
